Test system: Vero E6 infected with SARS-CoV-2
Test: inhibition of SARS-CoV-2 cytopathic effect; higher = more antiviral protection, active = above 15
Conditions: 48 h

Measured: inhibition of SARS-CoV-2 cytopathic effect

CC(C)C[C@@H](N)C1(c2ccc(Cl)cc2)CCC1
inactive: 1 nM -0.06% | 8.33 nM -2.41% | 100 nM -2.87% | 833.33 nM -1.42% | 10000 nM -7.34%

COc1cc(OC)c2c(=O)[nH]c(-c3cc(C)c(OCCO)c(C)c3)nc2c1 [apabetalone]
inactive: 1 nM -0.27% | 8.33 nM 0.93% | 100 nM 2.32% | 833.33 nM -1.57% | 10000 nM -0.84%

CCC(=O)OCC(=O)[C@@]1(OC(=O)CC)[C@@H](C)C[C@H]2[C@@H]3CCC4=CC(=O)C=C[C@]4(C)[C@@]3(F)[C@@H](O)C[C@@]21C
inactive: 1 nM -0.73% | 8.33 nM 0.98% | 100 nM -1.61% | 833.33 nM 0.59% | 10000 nM -0.08%

CCC[C@H]1C(=O)N2C(N(C)C)=Nc3ccc(C)cc3N2C1=O [azapropazone]
inactive: 1 nM -0.8% | 8.33 nM -0.4% | 100 nM -0.47% | 833.33 nM -0.49% | 10000 nM -3.61%

Nc1ccn(C[C@@H](CO)OCP(=O)(O)O)c(=O)n1 [cidofovir]
inactive: 1 nM -0.38% | 8.33 nM 0.11% | 100 nM -1.45% | 833.33 nM -1.91% | 10000 nM -2.8%

CC(=O)c1ccc(NS(C)(=O)=O)c(Oc2ccc(F)cc2F)c1
inactive: 1 nM 4.46% | 8.33 nM 0.47% | 100 nM 0.56% | 833.33 nM 1.88% | 10000 nM 2.13%

CC(=O)N[C@H](Cc1ccc2ccccc2c1)C(=O)N[C@H](Cc1ccc(Cl)cc1)C(=O)N[C@H](Cc1cccnc1)C(=O)N[C@@H](CO)C(=O)N[C@@H](Cc1ccc(NC(=O)[C@@H]2CC(=O)NC(=O)N2)cc1)C(=O)N[C@H](Cc1ccc(NC(N)=O)cc1)C(=O)N[C@@H](CC(C)C)C(=O)N[C@@H](CCCCNC(C)C)C(=O)N1CCC[C@H]1C(=O)N[C@H](C)C(N)=O [degarelix]
inactive: 1 nM -0.25% | 8.33 nM 1.93% | 100 nM 3.06% | 833.33 nM 1.45% | 10000 nM 2.25%

CCC(C(=O)O)c1ccc(CC(C)C)cc1 (stereo not given) [butibufen]
inactive: 1 nM -2.32% | 8.33 nM -1% | 100 nM 1.35% | 833.33 nM 2.34% | 10000 nM -0.15%

CC(=O)O[C@]1(C(C)=O)CC[C@H]2[C@@H]3CCC4=CC(=O)CCC4=C3[C@@H](c3ccc(N(C)C)cc3)C[C@@]21C [Ulipristal acetate]
inactive: 1 nM 4.79% | 8.33 nM 2.62% | 100 nM 1.8% | 833.33 nM 7.36% | 10000 nM 12.9%

CSCC[C@H](NC(=O)[C@H](CC(C)C)NC(=O)[C@@H](Cc1c[nH]c2ccccc12)NC(=O)[C@H](Cc1ccccc1)N(C)C(=O)[C@@H](Cc1c[nH]c2ccccc12)NC(=O)[C@@H](N)CCCNC(=N)N)C(N)=O [antagonist-g]
inactive: 1 nM 2.09% | 8.33 nM 0.43% | 100 nM -0.05% | 833.33 nM 1.24% | 10000 nM -1.09%

CN(C[C@@H]1COCCO1)S(=O)(=O)Nc1ccc2ccc3ncc(-c4cnn(C)c4)cc3c(=O)c2c1
inactive: 1 nM -0.78% | 8.33 nM 1.08% | 100 nM -0.46% | 833.33 nM -1.97% | 10000 nM -4.16%

N[C@@H](Cn1oc(=O)[nH]c1=O)C(=O)O [L-quisqualic-acid]
inactive: 1 nM -3.6% | 8.33 nM 3.03% | 100 nM 2.21% | 833.33 nM -1.93% | 10000 nM 0.17%

O=C(NC(NC(=S)Nc1ccc(F)c([N+](=O)[O-])c1)C(Cl)(Cl)Cl)C(c1ccccc1)c1ccccc1 (stereo not given)
inactive: 1 nM -2.82% | 8.33 nM -2.75% | 100 nM 0.28% | 833.33 nM -7.06% | 10000 nM -5.53%

CCCn1c(=O)c2nc(C34CC5CC(CC3C5)C4)[nH]c2n(CCC)c1=O
inactive: 1 nM 1.22% | 8.33 nM -0.55% | 100 nM 2.44% | 833.33 nM 2.31% | 10000 nM 1.25%

Cc1ccccc1N(C)C(=O)c1ccc([S+]([O-])c2nccs2)c([N+](=O)[O-])c1 (stereo not given)
inactive: 1 nM -0.08% | 8.33 nM -0.71% | 100 nM 1.56% | 10000 nM 12.2%
active: 833.33 nM 16.5%

CC(C)(C)Nc1nc(Nc2ccc(C(N)=O)cc2)cc(N)c1C#N
inactive: 1 nM -1.51% | 8.33 nM -2.29% | 100 nM -0.39% | 833.33 nM -2.89% | 10000 nM -1.36%

Cn1nnc(-c2ccc(-c3ccc(N4C[C@H](COP(=O)(O)O)OC4=O)cc3F)cn2)n1 [tedizolid-phosphate]
inactive: 1 nM -1.65% | 8.33 nM -1.24% | 100 nM -0.65% | 833.33 nM 1.74% | 10000 nM 1.44%

C[C@@H]1COC(Nc2ccc3ncnc(Nc4ccc(OCc5nccs5)c(Cl)c4)c3c2)=N1
inactive: 1 nM 2.68% | 8.33 nM 1.86% | 100 nM -0.65% | 833.33 nM -3.55% | 10000 nM -4.19%

COc1cccc2cc(-c3nc([C@H]4CC[C@H](C(=O)O)CC4)n4ncnc(N)c34)[nH]c12
inactive: 1 nM 0.22% | 8.33 nM 2.25% | 100 nM 4.58% | 833.33 nM -0.9% | 10000 nM -2.61%

NC1CCN(c2cccc(Cl)n2)CC1
inactive: 1 nM 0.72% | 8.33 nM -1.55% | 100 nM -4.6% | 833.33 nM -0.29% | 10000 nM -3.39%

O=NN(CCCl)C(=O)NC1CCCCC1 [lomustine]
inactive: 1 nM -1.8% | 8.33 nM 1.26% | 100 nM 1.76% | 833.33 nM 2.26% | 10000 nM -0.14%

COc1ccc(C2C(=O)c3ccccc3C2=O)cc1 [anisindione]
inactive: 1 nM 0.46% | 8.33 nM 1.92% | 100 nM 2.19% | 833.33 nM -3.04% | 10000 nM -1.46%

CC(c1cc2ccccc2s1)N(O)C(N)=O (stereo not given) [zileuton]
inactive: 1 nM -2.05% | 8.33 nM -0.81% | 100 nM 1.43% | 833.33 nM -1.9% | 10000 nM -1.8%

N=C(N)c1cc2ccc(OC(=O)c3cccs3)cc2s1
inactive: 1 nM 1.66% | 8.33 nM 1.86% | 100 nM 2.63% | 833.33 nM -1.57% | 10000 nM 4.87%

Clc1ccc(CCCOCCCN2CCCCC2)cc1 [pitolisant]
inactive: 1 nM 1.67% | 8.33 nM 1.19% | 100 nM -1.62% | 833.33 nM -2.26% | 10000 nM -0.08%

CC(=C(CCOC(=O)C(C)C)SSC(CCOC(=O)C(C)C)=C(C)N(C=O)Cc1cnc(C)nc1N)N(C=O)Cc1cnc(C)nc1N (stereo in doubt) [sulbutiamine]
inactive: 1 nM 2% | 8.33 nM 2.05% | 100 nM 3.99% | 833.33 nM -4.07% | 10000 nM -4.54%

NC[C@H](O)c1ccc(O)c(O)c1 [norepinephrine]
inactive: 1 nM 1.39% | 8.33 nM -0.56% | 100 nM -2.09% | 833.33 nM 0.33% | 10000 nM -1.61%

CC1=C(C(=O)OC(C)C)C(c2cccc([N+](=O)[O-])c2)C(C(=O)OC2CN(C(c3ccccc3)c3ccccc3)C2)=C(N)N1 (stereo not given) [azelnidipine]
inactive: 1 nM 3.44% | 8.33 nM 1.14% | 100 nM -0.26% | 833.33 nM 0.91% | 10000 nM -6.87%

COC(=O)Nc1nc2cc(C(=O)c3ccc(F)cc3)ccc2[nH]1 [flubendazole]
inactive: 1 nM -1.07% | 8.33 nM 0.53% | 100 nM 0.32% | 833.33 nM 0.07% | 10000 nM -2.34%

CCCCCCCCCCCCCCCC[n+]1ccn(Cc2ccccc2)c1C
inactive: 1 nM -1.36% | 8.33 nM 0.51% | 100 nM 0.65% | 833.33 nM -4.4% | 10000 nM -20.9%

CC(C)(C)c1ccc(C(=O)Nc2cn3cc(-n4ccnc4)ccc3n2)cc1
inactive: 1 nM 2.98% | 8.33 nM 0.55% | 100 nM 2.27% | 833.33 nM 2.13% | 10000 nM -0.45%

N#Cc1cnc2cnc(NCc3cccnc3)cc2c1Nc1ccc(F)c(Cl)c1
inactive: 1 nM 0.87% | 8.33 nM 1.05% | 100 nM 2.35% | 833.33 nM -1.3% | 10000 nM -8.45%

COc1cc(C(=O)NS(=O)(=O)c2ccccc2C)ccc1Cc1cn(C)c2ccc(NC(=O)OC3CCCC3)cc12 [zafirlukast]
inactive: 1 nM -1.22% | 8.33 nM -0.73% | 100 nM 0.48% | 833.33 nM 0.88% | 10000 nM -2.73%

CC(=O)N1CCC[C@H]1C(=O)N[C@@H](Cc1cnc[nH]1)C(=O)N[C@@H](CO)C(=O)N[C@@H](CS)C(=O)N[C@@H](CC(N)=O)C(N)=O
inactive: 1 nM 1.06% | 8.33 nM 0.67% | 100 nM 2.55% | 833.33 nM 2.87% | 10000 nM 3.86%

C[C@@H]1COCCN1c1cc(C2([S@](C)(=N)=O)CC2)nc(-c2ccnc3[nH]ccc23)n1
inactive: 1 nM -1.91% | 8.33 nM -1.92% | 100 nM 0.5% | 833.33 nM 1.27% | 10000 nM 1.76%

CC(C)(C)[C@]1(O)CC2OC(=O)CC23C(=O)OC2OC(=O)[C@H](O)C231 (stereo not given in full) [bilobalide]
inactive: 1 nM -0.27% | 8.33 nM 0.92% | 100 nM 0.44% | 833.33 nM -0.26% | 10000 nM -0.37%

CCOC(=O)Nc1ccc2c(c1)N(C(=O)CN(CC)CC)c1ccccc1CC2
inactive: 1 nM -0.45% | 8.33 nM 0.56% | 100 nM 1.77% | 833.33 nM 0.29% | 10000 nM 0.79%
